Data on 47 compounds can be found in PubChem BioAssay AID2685 (National Center for Advancing Translational Sciences (NCATS), 2010).

Among all 320,000 compounds or so, about 2,100 (0.66%) were called active. Roughly 53% stayed inconclusive and do not appear here. The call rests on the fitted dose curve; in most records, active means well fitted inhibition curve with a large enough effect in the signal ratio, with a control signal flat (not every such curve was filed as active); inconclusive means small, poorly fitted or top-dose-only effect, or effect the other way, or a change in a side signal; inactive means flat fitted curve, though single readings scatter; the % refers to the signal ratio. Shown is part of a subset that was picked to be rich in actives.
Potency means the concentration at half of the fitted maximal effect.

The experiment is described as follows: qHTS Assay for Lipid Storage Modulators in Drosophila S3 Cells.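 On cell number change: cells counted by Cell Tracker Red CMTPX staining in the red channel.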 As to conditions: BODIPY lipid droplet fluorescence, 18-24 h, cells fed with added oleic acid; cell number change: measured here: cell count max response; series mostly up to 46.1 µM. A digest of the protocol:
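Drosophila S3 cells got compounds at several concentrations plus oleic acid (400 uM solution). Laser-scanning cytometry with 488 nm excitation read lipid droplets at 500-530 nm and cells at 575-640 nm. Percent activity was relative to 20 uM Triacsin C.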
A general note: qHTS replaces the single test concentration by a dilution series.
Regarding `C=CCn1c(C)c(C=C2C(=O)NC(=O)NC2=O)c2ccccc21`, the Potency result was “inactive” and the cell number change was 5.7%.
The corresponding values for `O=c1[nH]c(=O)n(-c2ccc(Br)cc2)c(O)c1C=NC(CO)(CO)CO` are “inactive” and -6.55%.
With `O=C(CCN1C(=O)COc2ccccc21)N1CCC2(CC1)OCCO2`, the Potency entry was “inactive” and the cell number change is 1.47%.
For the compound `O=c1c2ccccc2ncn1-c1ccc([N+](=O)[O-])c(C(F)(F)F)c1`, the Potency entry was “inactive” and the cell number change amounted to 7.19%.
On to `Cc1ccccc1-[n+]1c(-c2ccccc2)cc(-c2ccccc2)cc1-c1ccccc1`, for which the Potency was 23.1 µM (active).
`O=C1NC(=O)N(c2ccc3c(c2)OCO3)C(=O)/C1=C\c1ccsc1`: the Potency entry was “inactive” and the cell number change came out at -1.9%.
In the case of `CSc1ncc(/C=C2/C(=O)NC(=O)N(c3ccc(C)cc3)C2=O)cn1`, the Potency entry was “inactive” and the cell number change stood at 8.62%.
For `O=C(c1ccc2c(=O)n(Cc3ccc4c(c3)OCO4)c(=S)[nH]c2c1)N1CCC2(CC1)OCCO2`, in that order: “inactive” and -17%.
For the compound `Cc1ccc(N)c(C(=O)c2ccccc2)c1`, the Potency result was “inactive” and the cell number change was -2.37%.
On to `N#Cc1ccc(Cn2cc(C=O)c3ccccc32)cc1`, for which the Potency entry is “inactive” and the cell number change was 15.7%.
For the compound `CC(=O)c1cc(C(C)=O)c(C)[n+](C)c1C`, the Potency entry was “inactive” and the cell number change turned out to be 12.6%.
In the case of `CCC12CN3CCN(CC(C3)/C1=N\O)C2`, the Potency result was “inactive” and the cell number change turned out to be -11.3%.
Regarding `O=C1NC(=O)C(=Cc2ccsc2)C(=O)N1`, the Potency result is “inactive” and the cell number change was 11.6%.
Take `FC(F)(F)c1ccccc1N1CC1c1ccncc1` (centres undefined): the Potency entry is “inactive” and the cell number change is -4.55%.
For the compound `CCN1C[C@]2(C)CC[C@H](O)[C@]34C1[C@H](C[C@H]23)[C@@]1(O)C[C@H](OC)[C@H]2C[C@@H]4[C@@H]1C2O` (some centres undefined), the Potency entry is “inactive” and the cell number change is -19.2%.
Take `CCCCn1c(=O)c(C(=O)NCCc2ccccc2)c(O)c2ccccc21`: the Potency entry was “inactive” and the cell number change is -5.77%.
With `COc1ccc(C(=O)C23CN4CN(CN(C4)C2)C3)cc1`, the Potency entry was “inactive” and the cell number change is 4.85%.
As for `C[n+]1c(-c2ccccc2)cc(-c2ccc(O)cc2)cc1-c1ccccc1`, the Potency entry is “inactive” and the cell number change is -18%.
On to `ON1C2CCCCC2N(O)C1c1ccccc1` (centres undefined), for which the Potency entry was “inactive”.
Regarding `COC1CCCCC1NCCc1ccccc1` (centres undefined), the Potency entry was “inactive” and the cell number change was -9.24%.
For `CNC(=S)N1CCN(CCN=Cc2c(O)n(-c3ccc(C)cc3)c(=S)[nH]c2=O)CC1`, in that order: “inactive” and 1%.
The corresponding values for `CC(=NC1CCN(Cc2ccccc2)CC1)c1c(O)n(C)c(=O)n(C)c1=O` are 29.1 µM (active) and 4.54%.
Consider `Cc1cc(O)c2c(c1)C(=O)C13C(=C2O)C(=O)[C@H]2[C@@H](O)[C@@H]1[C@H]1[C@H](O)[C@@H]3C(=O)C3=C(O)c4c(O)cc(C)cc4C(=O)C312` (some centres undefined), for which the Potency is 9.2 µM (active) and the cell number change was 19.8%.
As for `C=CCn1c(O)c(C(C)=NCc2ccc3c(c2)OCO3)c(=O)[nH]c1=O`, the Potency result was “inactive” and the cell number change was 5.5%.
As for `COc1ccc(C(=O)N2CCCC2=O)cc1`, the Potency result is “inactive” and the cell number change stood at 11.9%.
Take `O[C@@H]1CCCC[C@H]1N1CCC(c2ccccc2)CC1`: the Potency is -4.74%.
Same read-out and setting: the value for `Cc1cc(OC(C)C(=O)NCC(O)c2ccccc2)c2c3c(c(=O)oc2c1)CCC3` (centres undefined) was “inactive”.
`CN1C(=O)/C(=C/c2cccn2-c2ccc3ccccc3c2)C(=O)NC1=S`: the Potency is 3.26 µM (active) and the cell number change is -19%.
For `Cc1cc(OCC(=O)NCc2ccncc2)c2c3c(c(=O)oc2c1)CCC3`, in that order: “inactive” and -10.8%.
The corresponding values for `CCOC(=O)C1=C(N)OC2=C(C(=O)CCC2)[C@]12C(=O)N(CC(N)=O)c1ccccc12` are “inactive” and 1.37%.
`CCCCOC(=O)C1=C(N)OC2=C(C(=O)CCC2)[C@]12C(=O)N(C)c1ccccc12`: the Potency is 5.17 µM (active) and the cell number change is -3.29%.
For `Cc1ccc(/C=C2/C(=O)NC(=O)N(CCc3ccc(F)cc3)C2=O)o1`, the Potency entry is “inactive” and the cell number change is -2.41%.
Regarding `Cn1c(O)c(C=NC2CCN(Cc3ccccc3)CC2)c(=O)n(C)c1=O`, the Potency result is “inactive” and the cell number change was 0.664%.
The corresponding values for `C=CCn1c(O)c(C(C)=NC2CCN(Cc3ccccc3)CC2)c(=O)[nH]c1=O` are “inactive” and 4.94%.
On to `CC12CN3CCN(CC(C3)/C1=N/NC(N)=O)C2`, for which the Potency entry is “inactive” and the cell number change was 0.944%.
Consider `CCCCOC(=O)C1=C(N)OC2=C(C(=O)CC(C)(C)C2)[C@]12C(=O)N(C)c1ccccc12`, for which the Potency entry is “inactive” and the cell number change was determined as -14.5%.
As for `CC(c1ccccc1)(c1ccccc1)c1ccncc1`, the Potency entry is “inactive” and the cell number change was determined as 6.39%.
For `C=CCn1c(O)c(C(CC)=NCCN2CCN(C(=S)NC)CC2)c(=O)[nH]c1=O`, in that order: “inactive” and -0.0083%.
As for `ClC(Cl)(Cl)c1ccccc1`, the Potency was 0.58 µM (active) and the cell number change came out at 2.26%.
`O=C1NC(=S)NC(=O)C1=Cc1cccn1-c1ccc(O)cc1`: the Potency entry was “inactive” and the cell number change was -0.957%.
With `CC(=O)N1N=C2C3CCN(CC3)C2C1c1ccccc1` (centres undefined), the Potency entry was “inactive” and the cell number change is 1.69%.
On to `CN1C(=O)/C(=C\c2ccc(N3CCCCCC3)cc2)C(=O)NC1=S`, for which the Potency result was “inactive” and the cell number change is 9.11%.
For the compound `C/C(=N\NC(=S)Nc1ccccc1)c1c(O)n(C)c(=O)n(C)c1=O`, the Potency entry was “inactive”.
In the case of `Cc1cc(OCC(=O)NCC(O)c2ccccc2)c2c3c(c(=O)oc2c1)CCC3` (centres undefined), the Potency is 20.6 µM (active) and the cell number change was -16.3%.
With `CC(C)C12CN3CCN(CC(C3)/C1=N\O)C2`, the Potency was 6.51 µM (active) and the cell number change worked out at -1.85%.
Turning to `O=c1[nH]c(=S)n(C2CC2)c(O)c1C=NCc1cccnc1`, the Potency result was “inactive” and the cell number change turned out to be 11.1%.
For `COc1ccc(C(=O)C(C)(C)NO)cc1`, the Potency is 3.26 µM (active) and the cell number change is -1.48%.
